Test results published in PubChem BioAssay (NCATS).
Records with an inconclusive call do not appear. The source made the active and inactive calls. Calls come from the whole dose curve; as a rule, active = well fitted inhibition curve with a large enough effect; inconclusive = small, poorly fitted or top-dose-only effect; inactive = flat fitted curve, though single readings scatter.

Columns and labels:
[1] = target: Glutathione peroxidase 1 (Homo sapiens) (UniProt P07203); assay: Primary qHTS Assay for Inhibitors of Recombinant Selenoprotein Glutathione Peroxidase 1 (GPX1) (AID 1845191); conditions: recombinant GPX1, GR-coupled NADPH fluorescence, 15 min; series mostly up to 27.7 µM; note: nearly all actives have a fitted effect of over 65% in size
Glutathione peroxidase 1 (Homo sapiens), sequence (P07203 whole entry, looked up): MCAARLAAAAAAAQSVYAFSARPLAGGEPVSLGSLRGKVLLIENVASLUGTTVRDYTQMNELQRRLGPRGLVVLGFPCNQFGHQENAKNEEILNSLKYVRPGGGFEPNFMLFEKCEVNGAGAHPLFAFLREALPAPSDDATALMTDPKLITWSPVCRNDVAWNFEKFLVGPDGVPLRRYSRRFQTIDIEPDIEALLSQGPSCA
Procedure, shortened: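 10 nM GPX1 + cpd, 30 min RT; start w/ 1 mM GSH, 0.5 mM cumene hydroperoxide, 0.5 mM NADPH, 100 nM GR, 0.01% BSA; buffer 50 mM Tris-HCl pH 7.5, 2 mM EDTA, 150 mM NaCl; Fl 340/450, 0 & 15 min.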

[2] = target: Phospholipid hydroperoxide glutathione peroxidase GPX4 (Homo sapiens) (UniProt P36969); assay: Primary qHTS Assay for Inhibitors of Recombinant Selenoprotein Glutathione Peroxidase 4 (GPX4) (AID 1845192); conditions: recombinant GPX4, GR-coupled NADPH fluorescence, 15 min; series mostly up to 27.8 µM; note: nearly all actives have a fitted effect of over 65% in size; for activity change, negative = inhibition: % is set by controls: 0 for no effect and ±100 for the full control effect
Phospholipid hydroperoxide glutathione peroxidase GPX4 (Homo sapiens), sequence (P36969 whole entry, looked up): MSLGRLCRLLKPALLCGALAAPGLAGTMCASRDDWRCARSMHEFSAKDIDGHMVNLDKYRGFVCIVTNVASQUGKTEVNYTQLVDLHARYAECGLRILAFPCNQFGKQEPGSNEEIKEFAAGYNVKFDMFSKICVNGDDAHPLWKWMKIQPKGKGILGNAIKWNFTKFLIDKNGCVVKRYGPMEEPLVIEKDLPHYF
Procedure, shortened: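 NADPH consumption, followed by fluorescence at 340/450 nm between 0 and 15 min, reports GPX4 activity via coupled glutathione reductase (100 nM). Enzyme 200 nM was pre-exposed to compound 30 min; 0.5 mM cumene hydroperoxide and 1 mM GSH served as substrates.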

[3] = target: Luciferin 4-monooxygenase (Photinus pyralis) (UniProt P08659); assay: Primary firefly luciferase (FLuc) qHTS assay for identification of artifact compounds. (AID 1845220); conditions: purified firefly luciferase, luminescence, 5 min; series mostly up to 54.1 µM; note: nearly all actives have a fitted effect of over 60% in size;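 for activity change, negative = inhibition: plate controls were DMSO vehicle for no effect and no enzyme for full effect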
Procedure, shortened: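 Compounds sat 15 min at room temperature with 10 uM luciferin and 10 uM ATP (pH 7.6 Tris acetate). Firefly luciferase (10 nM final) was then added, and luminescence was read 5 min later. Data normalized to no-enzyme and DMSO controls were Hill-fitted.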

CC1=COC(OC2OC(CO)C(O)C(O)C2O)C2C(CO)CC(OC(=O)/C=C/c3ccc(O)cc3)C12 (stereo not given)
inactive: Potency [1] | Potency [2] | Potency [3]

N[C@@H](CC(=O)Nc1ccc(Oc2cc(F)c(F)cc2Br)cc1)C(=O)O
inactive: Potency [1] | Potency [2] | Potency [3]

COc1cc(/C=C/C(=O)OC[C@H]2O[C@@H](OC3OC=C(C(=O)O)C4C(O)CC(C)(O)C34)[C@H](O)[C@@H](O)[C@@H]2O)cc(OC)c1O (stereo not given in full)
inactive: Potency [1] | Potency [2] | Potency [3]

CC1=CC23[C@H](C=C(C(=O)O)[C@@H]2COC(=O)[C@]3(O)CO)[C@@H]1C (stereo not given in full)
inactive: Potency [1] | Potency [2] | Potency [3]

C[C@@]12CC3(S(=O)(=O)O)OC(O1)[C@]1(COC(=O)c4ccccc4)[C@H]3C[C@]21O[C@@H]1O[C@H](CO)[C@@H](O)[C@H](O)[C@H]1O
inactive: Potency [1] | Potency [2] | Potency [3]

C/C=C1/[C@H](O[C@@H]2O[C@H](CO)[C@@H](O)[C@H](O)[C@H]2O)OC=C(C(=O)OC)[C@H]1CC(=O)OCCc1ccc(OC(=O)C[C@@H]2C(C(=O)OC)=CO[C@@H](O[C@@H]3O[C@H](CO)[C@@H](O)[C@H](O)[C@H]3O)/C2=C/C)cc1
inactive: Potency [1] | Potency [2] | activity change, negative = inhibition [3] 2.52% [at 11.6 µM]

COc1ccc(/C=C/C(=O)O[C@@H]2[C@@H](O[C@@H]3O[C@H](CO)[C@@H](O)[C@H](O)[C@H]3O)[C@@H](O)[C@H](O[C@H]3C4C=CO[C@@H](O[C@@H]5O[C@H](CO)[C@@H](O)[C@H](O)[C@H]5O)C4[C@@]4(CO)O[C@@H]34)O[C@H]2C)cc1 (stereo not given in full)
inactive: Potency [1] | Potency [2] | activity change, negative = inhibition [3] -3.03% [at 11.6 µM]

COc1cc(CO)ccc1O[C@@H]1O[C@H](CO)[C@@H](O)[C@H](O)[C@H]1O
inactive: Potency [1] | Potency [2] | Potency [3]

COc1cc(Nc2nc3ccccc3nc2NS(=O)(=O)c2cccc(NC(=O)c3ccc(C)c(OC)c3)c2)cc(OC)c1
inactive: Potency [1] | Potency [2] | Potency [3]

CCC12CCCN3CCc4c(n(c5ccccc45)C(O)C1)C32 (stereo not given)
inactive: Potency [1] | Potency [2] | Potency [3]

C=C1Cc2c(Cl)cc3[nH]c4c5c3c2[C@@]2(O)[C@@H]1C[C@@H]2C(C)(C)O[C@H]5C1CC[C@@]2(O)[C@@]35O[C@@H]3[C@H]3OC(C)(C)[C@H]3O[C@H]5CC[C@]2(C)[C@@]41C (stereo not given in full)
inactive: Potency [1] | Potency [2] | Potency [3]

CC1=C(C(=O)OC2OC(COC3OC(CO)C(O)C(O)C3O)C(O)C(O)C2O)C(C)(C)CCC1 (stereo not given)
inactive: Potency [1] | Potency [2] | Potency [3]

C=C1CCC2[C@](C)(CCC[C@]2(C)C(=O)O)[C@H]1CC/C(C)=C/C(=O)OC (stereo not given in full)
inactive: Potency [1] | Potency [2] | Potency [3]

COCCCc1sc(-c2ccccc2)nc1C(=O)Nc1ccccc1-c1nc2cc(CN3CCCC3)cnc2s1
inactive: Potency [1] | Potency [2] | Potency [3]

C/C=C1\[C@H](O[C@@H]2O[C@H](CO)[C@@H](O)[C@H](O)[C@H]2O)OC=C(C(=O)O)[C@H]1CC(=O)OCCc1ccc(O)cc1
inactive: Potency [1] | Potency [2] | Potency [3]

COc1ccc(/C=C/C(=O)O[C@@H]2[C@@H](O)[C@@H](O)[C@H](O[C@H]3[C@@H]4C=CO[C@@H](O[C@@H]5O[C@H](CO)[C@@H](O)[C@H](O)[C@H]5O)[C@@H]4[C@@]4(CO)O[C@@H]34)O[C@H]2C)cc1
inactive: Potency [1] | Potency [2] | Potency [3]

OC[C@H]1O[C@@H](OCc2ccccc2)[C@H](O)[C@@H](O)[C@@H]1O
inactive: Potency [1] | Potency [2] | Potency [3]

CC1CCC2C(C(=O)O)=CC3(O)CC(C)(C)CC123 (stereo not given)
inactive: Potency [1] | Potency [2] | Potency [3]

Cc1nc(-c2cccnc2)sc1C(=O)Nc1ccccc1-c1cn2c(CN3CCOCC3)csc2n1
inactive: Potency [1] | Potency [2] | Potency [3]

CC1(CO)CCCC2(C)C3COC(=O)C3=CC(O)C12 (stereo not given)
inactive: Potency [1] | Potency [2] | Potency [3]

C=C(CCO[C@@H]1O[C@H](CO)[C@@H](O)[C@H](O)[C@H]1O)C(=O)O
inactive: Potency [1] | Potency [2] | Potency [3]

COC(=O)[C@]1(C)CCC[C@@]2(C)C(=O)CC[C@H]3C(=O)C=C(CC[C@@H]21)C3O (stereo not given in full)
inactive: Potency [1] | Potency [2] | Potency [3]

C=C(C(=O)O)[C@H]1C[C@]2(C)C(=O)CC[C@]23O[C@H]1C[C@@H]3C
inactive: Potency [1] | Potency [2] | Potency [3]

CC(C)=CCc1cc(O[C@@H]2O[C@H](CO[C@@H]3OC[C@](O)(CO)[C@H]3O)[C@@H](O)[C@H](O)[C@H]2O)ccc1O
inactive: Potency [1] | Potency [2] | Potency [3]

NC1(c2ccc(NC(=O)c3ccnc(-c4cc(C(=O)O)ccn4)c3)cc2)CC1
inactive: Potency [1] | Potency [2] | Potency [3]

COC1OC(=O)C2=C1C1(C)CCCC(C)(C)C1CC2O (stereo not given)
inactive: Potency [1] | Potency [2] | Potency [3]

CC1=CC(=O)CC(C)(C)C1/C=C/C(C)OC1OC(COC2OCC(O)C(O)C2O)C(O)C(O)C1O (stereo not given)
inactive: Potency [1] | Potency [2] | Potency [3]

C/C=C(\C)C(=O)OCC1OC(OC2OC(CO)C(O)C(O)C2O)C(O)C(O)C1O (stereo not given)
inactive: Potency [1] | Potency [2] | Potency [3]

CC1(C)C=Cc2c(ccc3c2[N+]([O-])=C2C3(O)CC34NC(=O)C5(CCCN5C3=O)CC4C2(C)C)O1 (stereo not given)
inactive: Potency [1] | Potency [2] | Potency [3]

C=CC(C)(CC/C=C(\C)C(=O)OC)OC1OC(COC(=O)CC(C)(O)CC(=O)O)C(O)C(O)C1O (stereo not given)
inactive: Potency [1] | Potency [2] | Potency [3]

COC(=O)[C@H](Cc1ccc([N+](=O)[O-])cc1)NC(=O)c1cccc2ccccc12
inactive: Potency [1] | Potency [2] | Potency [3]

OC[C@@]1(O)CO[C@@H](OC[C@H]2O[C@@H](Oc3ccccc3)[C@H](O)[C@@H](O)[C@@H]2O)[C@@H]1O
inactive: Potency [1] | Potency [2] | Potency [3]

Cc1c(NC(=O)N2CCOCC2)ccc2c1c1ccccc1n2C(C)C
inactive: Potency [1] | Potency [2] | Potency [3]

CC1CC(=O)C2C(O)(C1)CC(O)C13OC1c1c(O)cccc1C(=O)C23O (stereo not given)
inactive: Potency [1] | Potency [2] | Potency [3]

C[C@@H]1O[C@@H](O[C@H]2[C@@H]3C=CO[C@@H](O[C@@H]4O[C@H](CO)[C@@H](O)[C@H](O)[C@H]4O)[C@@H]3[C@@]3(CO)O[C@@H]23)[C@H](O)[C@H](O)[C@H]1OC(=O)/C=C/c1ccc(O)cc1
inactive: Potency [1] | Potency [2] | Potency [3]

CC(=O)OC/C(=C/C(=O)O)CC[C@@H]1C(CO)=CC[C@@H]2C(C)(C)CCC[C@@]12C
inactive: Potency [1] | Potency [2] | Potency [3]

C[C@H]1CC[C@H]2[C@@H](C=C[C@@](C)(O)[C@]2(C)C(=O)CCO)C1
inactive: Potency [1] | Potency [2] | Potency [3]

C=C(C)C(O)COc1ccc(CC(=O)O)cc1 (stereo not given)
inactive: Potency [1] | Potency [2] | Potency [3]

COCC1OC(OC(C)(C)C2CCC3(C)C=C(C4CCC5C4(C)CC(O)C4OC(C(C)(C)O)CCC45C)CCC3O2)C(NC(C)=O)C(O)C1O (stereo not given)
inactive: Potency [1] | Potency [2] | Potency [3]

C/C1=C\CC[C@]2(C)O[C@H]2C(=O)c2c(C)coc2C1
inactive: Potency [1] | Potency [2] | Potency [3]

C[C@H]1[C@H](C)CC[C@]2(C(=O)OC3OC(CO)C(O)C(O)C3O)CC[C@]3(C(=O)O)C(=CCC4[C@@]5(C)CC[C@H](O[C@@H]6O[C@@H](C)[C@H](OC7OC(CO)C(O)C(O)C7O)[C@@H](O)[C@H]6O)C(C)(C)C5CC[C@]43C)[C@H]12 (stereo not given in full)
inactive: Potency [1] | Potency [2] | activity change, negative = inhibition [3] -5.72% [at 11.6 µM]

C=C1CC23CC1CCC2C12OC(=O)C(C)(C(O)C(O)C1O)C2C3C(=O)O (stereo not given)
inactive: Potency [1] | Potency [2] | Potency [3]

COc1c2c(c(C)c3c1C(=O)OC3)OC1(C)CC(O)C34OC(OC)(CCC3(C)C1C2)OC4(C)CO (stereo not given)
inactive: Potency [1] | Potency [2] | Potency [3]

COC(=O)C1(O)C(OC(C)=O)CCC2C3(CC(c4ccoc4)OC3=O)C(C)=CCC21C(=O)OC (stereo not given)
inactive: Potency [1] | Potency [2] | Potency [3]

CC1OC(OC2C(OC3C(O[C@H]4CC[C@@]5(C)C(CC[C@]6(C)C5C(=O)CC5=C7CC(C)(C)CC(O)[C@]7(C)CC[C@]56C)C4(C)C)OC(C(=O)O)C(O)C3O)OCC(O)C2O)C(O)C(O)C1O (stereo not given in full)
inactive: Potency [1] | Potency [2] | activity change, negative = inhibition [3] 0.49% [at 11.6 µM]
